The record followed here is the supplement of paper PMC6522484.

Each structure is given as a SMILES string. ± gives the standard deviation of the averaged measurements.

The test system of this assay is HCT116. Put plainly: cell viability (CellTiter-Glo) relative to plate median (fraction of plate median); higher = more viable cells. To be noted: 5 µM; treatment time 24 h; reporter: TCF4/Wnt. The essentials: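 On parallel plates, a Tecan F500 reader recorded either firefly luciferase or CellTiterGlo luminescence. The plates held colorectal cancer cells stably transduced with lentiviral TCF/Wnt firefly luciferase reporters (7TFP or TCF4/Wnt), seeded in 384-well format and treated 24 h later with library compounds at a final 5 µM for 24 h. Per-well signals were normalised to the plate median (webcellHTS2, additive, no log transformation), and two independent replicates were averaged.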
A general note: Cellular ATP, detected with luciferase, serves as a proxy for viable cell number.
As for `CN1CCC(=C2c3ccccc3Sc3ccccc32)CC1`, the cell viability is 0.913 ± 0.032.

Compound `CC(C)c1c(O)c(-c2cc3c(c(C(C)C)c2O)CCC2C(C)(C)CCC[C@]32C)cc2c1CCC1C(C)(C)CCC[C@]21C` (stereo not given in full) showed a cell viability of 1.07 ± 0.1. In the case of `CC(C)CCC[C@@H](C)[C@H]1CC[C@H]2[C@@H]3CC=C4C[C@@H](O)CC[C@]4(C)[C@H]3CC[C@]12C`, the cell viability was determined as 1 ± 0.11. With `O=c1occ(C(O)CO)c2cccc(O)c12` (stereo not given) [Oospoglycol] the figure was 0.9515 ± 0.0035; with `O=C(NC(Cc1cc(=O)[nH]c2ccccc12)C(=O)O)c1ccc(Cl)cc1` (stereo not given), 0.975 ± 0.026; with `NC[C@@H]1O[C@@H](O[C@H]2[C@H](O)[C@@H](O[C@H]3O[C@H](CO)[C@@H](O)[C@H](N)[C@H]3O)[C@H](N)C[C@@H]2N)[C@@H](O)[C@H](O)[C@H]1O`, 1.04 ± 0.014. Compound `O=C1C=C2CC3(O)COc4c(ccc(O)c4O)C3=C2C=C1O` (stereo not given) gave a cell viability of 1.04 ± 0.065.

Regarding `CC[C@H](CC[C@@H](C)[C@H]1CC[C@H]2[C@@H]3CC=C4C[C@@H](O)CC[C@]4(C)[C@H]3CC[C@]12C)C(C)C` [beta-SITOSTEROL], the cell viability is 1.03 ± 0.035.

`CCCCCC(=O)O[C@]1(C(C)=O)CC[C@H]2[C@@H]3CCC4=CC(=O)CC[C@]4(C)[C@H]3CC[C@@]21C` yielded a cell viability of 1.04 ± 0.057. The result for `CCCCC/C=C/CCC(=O)N[C@H]1[C@H](Oc2c3cc4cc2Oc2ccc(cc2Cl)[C@@H](O[C@@H]2O[C@H](CO)[C@@H](O)[C@H](O)[C@H]2NC(C)=O)[C@@H]2NC(=O)[C@H](NC(=O)[C@@H]4NC(=O)[C@H]4NC(=O)C(Cc5ccc(c(Cl)c5)O3)NC(=O)[C@H](N)c3ccc(O)c(c3)Oc3cc(O)cc4c3)c3ccc(O)c(c3)-c3c(OC4O[C@H](CO)[C@@H](O)[C@H](O)[C@@H]4O)cc(O)cc3[C@@H](C(=O)O)NC2=O)O[C@H](CO)[C@@H](O)[C@@H]1O` (stereo not given in full) [TEICOPLANIN [A(2-1) shown]] reads 1.01 ± 0.07. With `CN(C)c1ccc(C(=C2C=CC(=[N+](C)C)C=C2)c2ccc(N(C)C)cc2)cc1` the figure was 0.381 ± 0.17; with `CC1CC2C3CCC4=CC(=O)C=CC4(C)C3(F)C(O)CC2(C)C1C(=O)CO` (stereo not given), 0.895 ± 0.043; with `NNCCc1ccccc1`, 0.943 ± 0.069.

The compound `CCOC(=O)[N-]c1c[n+](N2CCOCC2)no1` came in with a cell viability of 1.01 ± 0.089. With `COC(=O)c1c(C)cc(O)cc1O` the figure was 0.837 ± 0.23. Take `CC(=O)O[C@@H]1CC2C(C)(C)[C@H](O)CC[C@]2(C)C2CC[C@@]3(C)[C@H](c4ccoc4)OC(=O)C4OC43[C@@]21C` (stereo partly drawn) [alpha-DIHYDROGEDUNOL]: the cell viability was 1.01 ± 0.032. The result for `CCOC(=O)[C@@](C)(N)Cc1ccc(O)c(O)c1` reads 0.93 ± 0.098.

Compound `CC(C)CCCC(C)C1CCC2C3=CCC4CC(O)CCC4(C)C3CCC21C` (stereo not given) gave a cell viability of 1.07 ± 0.11. The result for `NC(=O)NCCC[C@H](N)C(=O)O` reads 1 ± 0.051; that for `CCCC(=O)Nc1ccc(OCC(O)CNC(C)C)c(C(C)=O)c1` (stereo not given), 0.966 ± 0.019. Regarding `CC(=O)C1=C(O)C=C2Oc3c(C(C)=O)c(O)c(C)c(O)c3C2(C)C1=O` (stereo in doubt), the cell viability worked out at 1.04 ± 0.028.

`CCc1c(O)cc(C(C)CC)oc1=O` (stereo not given) [Germicidin]: the cell viability turned out to be 0.92 ± 0.034. In turn, `CS(=O)(=O)CCCCN=C=S` came in with a cell viability of 0.8885 ± 0.00071. `COc1c(N2C[C@@H]3CCCN[C@@H]3C2)c(F)cc2c(=O)c(C(=O)O)cn(C3CC3)c12` yielded a cell viability of 1.02. With `COc1cc2c(cc1OC)-c1c(oc3cc(O)cc(O)c3c1=O)CO2`, the cell viability amounted to 0.972 ± 0.096.

`Cn1c(=O)[nH]c(=O)c2[nH]cnc21` returned a cell viability of 0.8635 ± 0.0064. With `NC(=O)NO` the figure was 1.05 ± 0.042. The result for `C[C@H]1COc2c(N3CCN(C)CC3)c(F)cc3c(=O)c(C(=O)O)cn1c23` reads 0.966 ± 0.04.

The compound `CCN(CCCc1ccccc1)CCCc1ccccc1` gave a cell viability of 1.06 ± 0.021. The result for `OC[C@H]1O[C@@](CO)(O[C@H]2O[C@H](CO)[C@@H](O)[C@H](O)[C@H]2O)[C@@H](O[C@H]2O[C@H](CO)[C@@H](O)[C@H](O)[C@H]2O)[C@@H]1O` reads 1.05 ± 0.014. The result for `C[C@@H]1C[C@H]2[C@@H]3CCC4=CC(=O)C=C[C@]4(C)[C@@]3(F)[C@@H](O)C[C@]2(C)[C@@]1(O)C(=O)COP(=O)(O)O` reads 1.02 ± 0.075; that for `CC(=O)O[C@]1(C(C)=O)CC[C@H]2[C@@H]3C=C(C)C4=CC(=O)CC[C@]4(C)[C@H]3CC[C@@]21C`, 0.971 ± 0.037. In turn, `CC(=O)O[C@@H]1CC2C(C)(C)[C@H](O)C[C@H](O)[C@@]2(C)C2CC[C@]3(C)C(=CC(=O)O[C@@H]3c3ccoc3)[C@]21C` (stereo not given in full) came in with a cell viability of 0.982 ± 0.097. With `CN(C)c1ccc(O)c2c1C[C@H]1C[C@H]3[C@H](N(C)C)C(O)=C(C(N)=O)C(=O)[C@@]3(O)C(O)=C1C2=O` the figure was 1.03 ± 0.09; with `Cc1cc(/C=C/c2ccc3cc(N(C)C)ccc3[n+]2C)c(C)n1-c1ccccc1`, 0.592 ± 0.17; with `C[C@]12C=CC(=O)C=C1CC[C@H]1[C@@H]3C[C@@H](O)[C@](O)(C(=O)CO)[C@@]3(C)C[C@H](O)[C@@]12F`, 1.01 ± 0.047. The compound `CC(C)=CCc1cccc2c(C[C@@H]3NC(=O)[C@H](C)NC3=O)c[nH]c12` [Terezine D] had a cell viability of 0.9635 ± 0.0021. With `C#C[C@]1(O)CC[C@H]2[C@@H]3CCc4cc(O)ccc4[C@H]3CC[C@@]21C` the figure was 0.972 ± 0.054; with `C=C(C)[C@@H]1CC=C(C(=O)O)CC1`, 1.04 ± 0.11; with `CN(C)CCOC(=O)C(c1ccccc1)C1(O)CCCC1` (stereo not given), 1.07 ± 0.099.
